Reference: PubChem BioAssay (EPA / NIEHS)
Activity calls are given as the source filed them. Rule for the calls: active = hit-call score of the fitted dose curve at least 0.9, where 1 is the maximum; inactive = score below 0.9.

What was measured:
[1] = ATG_CRE_CIS: Attagene CIS-FACTORIAL HepG2 Assay for human cAMP Responsive Element (CRE) binding protein 3 (AID 2282926); details: HepG2 CRE cis-reporter, Attagene multiplexed mRNA; actives raise or lower the signal
In short: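 Liver-derived HepG2, transfected with a CRE-containing reporter panel, exposed 24 h; transcript levels sized and quantified by capillary electrophoresis of labelled amplicons; signal changes either way referenced to vehicle.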

[2] = biological target: CCAAT/enhancer-binding protein beta (Homo sapiens) (UniProt P17676); test: ATG_C_EBP_CIS: Attagene CIS-FACTORIAL HepG2 Assay for human CCAAT/Enhancer Binding Protein (C/EBP) beta (AID 2282927); details: HepG2 Attagene cis-factorial transcription factor reporter; actives raise or lower the signal
Sequence of CCAAT/enhancer-binding protein beta (Homo sapiens) (P17676 whole entry, looked up): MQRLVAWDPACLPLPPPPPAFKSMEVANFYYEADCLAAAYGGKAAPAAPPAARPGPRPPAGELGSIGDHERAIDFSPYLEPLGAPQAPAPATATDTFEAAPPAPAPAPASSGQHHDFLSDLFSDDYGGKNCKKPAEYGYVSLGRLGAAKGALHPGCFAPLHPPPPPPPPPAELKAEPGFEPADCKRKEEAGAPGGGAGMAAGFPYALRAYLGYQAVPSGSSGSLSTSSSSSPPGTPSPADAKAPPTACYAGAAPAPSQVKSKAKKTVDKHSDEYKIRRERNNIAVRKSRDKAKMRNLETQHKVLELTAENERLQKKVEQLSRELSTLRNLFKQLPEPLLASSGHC
In short: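 RT-PCR/capillary electrophoresis fluorescence of reporter mRNA, 24 h post-dose, in HepG2 cells carrying transfected cis-promoter reporter units. Bidirectional curve fitting against DMSO baseline captures gain or loss of signal.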

[3] = ATG_CMV_CIS: Attagene CIS-FACTORIAL HepG2 Assay for human CMV (Internal Marker) (AID 2282928); details: HepG2 CMV promoter reporter, transcription factor profiling; actives raise or lower the signal;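 note: endpoint acts as a background internal control marker rather than a target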
In short: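 Fluorescence intensity of RT-PCR-derived reporter fragments, resolved by capillary electrophoresis, gives the signal. HepG2 liver cells bearing transfected cis-element reporters were treated 24 h; activity in either direction was fit relative to DMSO-treated controls.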

[4] = ATG_DR4_LXR_CIS: Attagene CIS-FACTORIAL HepG2 Assay for human Liver X Receptor (LXR), DR4 submotif (AID 2282929); details: HepG2 Attagene DR4 cis-reporter, mRNA transcription; actives raise or lower the signal
In short: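 The endpoint is DR4-element-driven reporter transcripts after 24 h chemical exposure of transfected HepG2 cells. These were measured via RT-PCR and capillary electrophoresis, and gain or loss of signal was fitted relative to DMSO controls.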

[5] = biological target: Aryl hydrocarbon receptor (Homo sapiens) (UniProt P35869); test: ATG_Ahr_CIS: Attagene CIS-FACTORIAL HepG2 Assay for human Aryl Hydrocarbon Receptor (Ahr) (AID 2282930); details: HepG2 AhR cis-factorial reporter transcription; actives raise or lower the signal
Sequence of Aryl hydrocarbon receptor (Homo sapiens) (P35869 whole entry, looked up): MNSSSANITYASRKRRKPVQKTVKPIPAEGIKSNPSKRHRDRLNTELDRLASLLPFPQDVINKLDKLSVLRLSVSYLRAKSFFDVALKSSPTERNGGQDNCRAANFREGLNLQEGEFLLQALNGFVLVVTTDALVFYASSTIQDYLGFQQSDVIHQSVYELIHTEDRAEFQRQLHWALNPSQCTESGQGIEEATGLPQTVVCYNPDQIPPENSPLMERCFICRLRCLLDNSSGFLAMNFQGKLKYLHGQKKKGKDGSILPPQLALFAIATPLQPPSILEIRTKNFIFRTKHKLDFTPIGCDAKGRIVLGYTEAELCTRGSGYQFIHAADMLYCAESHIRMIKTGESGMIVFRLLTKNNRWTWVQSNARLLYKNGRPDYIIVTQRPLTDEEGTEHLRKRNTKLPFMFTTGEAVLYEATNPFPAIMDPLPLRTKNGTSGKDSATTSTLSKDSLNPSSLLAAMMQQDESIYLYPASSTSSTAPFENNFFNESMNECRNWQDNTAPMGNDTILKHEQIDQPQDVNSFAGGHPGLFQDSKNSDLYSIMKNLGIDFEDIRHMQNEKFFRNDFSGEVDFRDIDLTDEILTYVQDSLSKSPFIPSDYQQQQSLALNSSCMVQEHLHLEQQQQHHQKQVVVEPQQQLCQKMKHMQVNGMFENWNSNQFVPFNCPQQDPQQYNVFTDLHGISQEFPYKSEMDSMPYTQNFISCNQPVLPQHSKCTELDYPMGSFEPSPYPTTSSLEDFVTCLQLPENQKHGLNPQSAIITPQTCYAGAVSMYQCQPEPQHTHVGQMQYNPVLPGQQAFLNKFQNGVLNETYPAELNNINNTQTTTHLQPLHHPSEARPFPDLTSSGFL
In short: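 HepG2 cells transiently transfected with cis-element-driven multiplexed reporter transcription units; endogenous transcription factor activity measured as reporter mRNA 24 h after dosing. RT-PCR, 6-FAM labelling, HpaI digestion, capillary electrophoresis; bidirectional fitting versus DMSO baseline.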

[6] = ATG_AP_1_CIS: Attagene CIS-FACTORIAL HepG2 Assay for human Activator Protein 1 (AP-1) (AID 2282931); details: HepG2 Attagene cis-factorial AP-1 reporter mRNA; actives raise or lower the signal
In short: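 Readout is reporter transcript level from endogenous transcription factor activity, quantified by RT-PCR with fluorescent primer extension and capillary electrophoresis. Transiently transfected HepG2 cells, 24 h exposure. Curves fitted both directions versus DMSO.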

[7] = ATG_AP_2_CIS: Attagene CIS-FACTORIAL HepG2 Assay for human Activator Protein 2 (AP-2) (AID 2282932); details: HepG2 AP-2 cis-reporter, Attagene transcription factor profiling; actives raise or lower the signal
In short: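 Assay in transfected HepG2 with promoter-regulated reporters, 24 h incubation after dosing. Signal is reporter mRNA fluorescence (RT-PCR, capillary electrophoresis), analysed for both increases and decreases relative to DMSO controls.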

[8] = ATG_BRE_CIS: Attagene CIS-FACTORIAL HepG2 Assay for human Bone Morphogenetic Protein (BMP) Response Element (BRE) (AID 2282933); details: HepG2 BMP response element reporter, Attagene transcription factor profiling; actives raise or lower the signal
In short: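 Multiplexed cis-reporter assay, HepG2, 24 h exposure. mRNA from reporter units quantified via RT-PCR/CE; DMSO baseline; bidirectional curve fit.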

[9] = biological target: Retinoic acid receptor alpha (Homo sapiens) (UniProt P10276); test: ATG_DR5_RAR_CIS: Attagene CIS-FACTORIAL HepG2 Assay for human Retinoic Acid Receptor Alpha (RARE), DR5 submotif (AID 2282934); details: HepG2 Attagene cis-factorial RARE DR5 reporter, mRNA; actives raise or lower the signal;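 for AC50: reporter responds to endogenous RAR alpha beta and gamma in HepG2 not RARA alone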
Sequence of Retinoic acid receptor alpha (Homo sapiens) (P10276 whole entry, looked up): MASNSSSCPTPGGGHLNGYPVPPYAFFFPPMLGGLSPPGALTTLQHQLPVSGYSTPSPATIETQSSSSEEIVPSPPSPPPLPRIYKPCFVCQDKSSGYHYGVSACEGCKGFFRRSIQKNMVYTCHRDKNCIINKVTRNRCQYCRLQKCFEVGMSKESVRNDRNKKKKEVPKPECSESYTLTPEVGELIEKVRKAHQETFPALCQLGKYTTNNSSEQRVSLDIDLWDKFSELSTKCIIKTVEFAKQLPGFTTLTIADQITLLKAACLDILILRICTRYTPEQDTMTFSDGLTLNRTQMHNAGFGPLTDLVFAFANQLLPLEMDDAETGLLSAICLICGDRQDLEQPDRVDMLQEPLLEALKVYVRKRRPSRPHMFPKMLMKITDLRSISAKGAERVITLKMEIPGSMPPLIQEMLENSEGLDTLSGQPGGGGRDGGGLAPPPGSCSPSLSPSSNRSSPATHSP
In short: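 HepG2 cells transiently transfected with multiplexed reporter units under cis (DR5 RARE) promoters, so endogenous transcription factor activity is measured. After 24 h compound exposure, reporter mRNA is quantified by RT-PCR with fluorescent labelling and capillary electrophoresis; bidirectional fitting versus DMSO.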

Measured: AC50

CCOC(=O)COC(=O)c1ccccc1C(=O)OCC
not listed: [9]
inactive: all other assays above

COc1ccc(OC)cc1
not listed: [9]
inactive: all other assays above

Cc1cc(O)c(C)c(C)c1O
active: [3] 18.5 µM | [5] 17.8 µM | [8] 52.8 µM
not listed: [9]
inactive: all other assays above

CCC(C)(C)C1CCC(=O)CC1
not listed: [9]
inactive: all other assays above

CN(C)CCC=C1c2ccccc2CCc2ccccc21
active: [1] 33.4 µM | [4] 27 µM | [6] 61.2 µM
not listed: [9]
inactive: all other assays above

CC1=CCC(=C(C)C)CC1
not listed: [9]
inactive: all other assays above

CC(=O)OC/C=C(C)/C=C/C=C(C)/C=C/C1=C(C)CCCC1(C)C
active: [6] 40.6 µM
not listed: [9]
inactive: all other assays above

COc1cc(OC)c2ccc(=O)oc2c1
active: [4] 2.81 µM
not listed: [9]
inactive: all other assays above

O=C1CCC(=O)N1
not listed: [9]
inactive: all other assays above

C1CCCNCC1
active: [5] 62.5 µM
not listed: [9]
inactive: all other assays above

C=CC(=O)OCCCCCC
not listed: [9]
inactive: all other assays above

NC(=O)c1c(Cl)cccc1Cl
active: [5] 55.4 µM
not listed: [9]
inactive: all other assays above

CCOC(=O)C=Cc1ccccc1
not listed: [9]
inactive: all other assays above

C=CC(O)CCCCC (centres undefined)
active: [4] 37.3 µM
not listed: [9]
inactive: all other assays above

CC/C=C\CCOC(C)OCC (centres undefined)
not listed: [9]
inactive: all other assays above

O=[N+]([O-])c1cc(N(CCO)CCO)ccc1NCCO
not listed: [9]
inactive: all other assays above

CC(=O)Oc1c(C)c(C)c2c(c1C)CC[C@@](C)(CCC[C@H](C)CCC[C@H](C)CCCC(C)C)O2
inactive: all assays above

Cc1ccncc1
inactive: all assays above

O=C(OCc1ccccc1)c1ccccc1O
inactive: [1] | [2] | [7]
active: [3] 64.1 µM | [4] 55.1 µM | [5] 61.9 µM | [6] 111 µM | [8] 133 µM

COc1ccccc1NC(=O)CC(C)=O
active: [5] 34.8 µM
inactive: all other assays above

CC(CCO)CC(C)(C)C (centres undefined)
not listed: [9]
inactive: all other assays above

CCCCCCCCCC(=O)OCC
active: [1] 92.2 µM | [5] 58.8 µM | [9] 63.2 µM
inactive: all other assays above

C[C@H](CCC(=O)O)[C@H]1CC[C@H]2[C@@H]3CC[C@@H]4C[C@H](O)CC[C@]4(C)[C@H]3CC[C@]12C
inactive: [1] | [3] | [6]
active: [2] 62.7 µM | [4] 29.4 µM | [5] 62.7 µM | [7] 168 µM | [8] 165 µM

C[N+](C)(C)CCO
not listed: [9]
inactive: all other assays above

O=c1cc(-c2ccc(O)cc2)oc2cc(O)cc(O)c12
inactive: [5] | [7] | [8] | [9]
active: [1] 26 µM | [2] 16.8 µM | [3] 6.31 µM | [4] 7.83 µM | [6] 64.3 µM

c1ccc2scnc2c1
active: [5] 50.8 µM
inactive: all other assays above

CC1COC(=O)O1 (centres undefined)
not listed: [9]
inactive: all other assays above

CC(C)COC(=O)c1ccccc1
inactive: all assays above

Nc1cc([N+](=O)[O-])ccc1C(=O)O
active: [5] 20.3 µM
inactive: all other assays above

CC(=O)c1ccc2ccccc2c1
active: [5] 3.53 µM
not listed: [9]
inactive: all other assays above

CCCCCCCCCCCCN1CCOCC1
active: [3] 44.8 µM | [4] 60.5 µM | [6] 51.8 µM | [8] 47.7 µM
inactive: [1] | [2] | [5] | [7]

CC1(C)[C@H](C=C(Cl)Cl)[C@H]1C(=O)OCc1cccc(Oc2ccccc2)c1
not listed: [9]
inactive: all other assays above

CN(C)C(=O)Nc1ccccc1
not listed: [9]
inactive: all other assays above

NCCN1CCNCC1
inactive: all assays above

O=C(O)c1cccc(Cl)n1
inactive: all assays above

c1ccc(Sc2ccccc2)cc1
inactive: all assays above

CC(C)(C)c1cccc(O)c1
not listed: [9]
inactive: all other assays above

C=C(C)C(=O)OCCN(C)C
inactive: all assays above

CCOc1ccc(NC(C)=O)cc1
not listed: [9]
inactive: all other assays above

CCCCC(CC)COCCO (centres undefined)
active: [5] 19.8 µM
not listed: [9]
inactive: all other assays above

CCCCCC#CC(=O)OC
not listed: [9]
inactive: all other assays above

CCCCOCCOCCOCCO
inactive: all assays above

CCCCN(CCCC)CCCCCCN(CCCC)CCCC
inactive: all assays above

CCCCCCCCCCCCS
active: [2] 24.2 µM | [4] 33.4 µM | [6] 48.8 µM | [9] 9.11 µM
inactive: all other assays above

CCCCCCCCOS(=O)(=O)O
not listed: [9]
inactive: all other assays above

O=C(O)c1ccc(C(=O)O)c(C(=O)O)c1
not listed: [6] | [9]
inactive: all other assays above

CC(=O)CC(=O)N(C)C
not listed: [5] | [9]
inactive: all other assays above

Cc1cc(N)n(-c2ccccc2)n1
not listed: [5]
inactive: all other assays above

CCC(=O)OCC=Cc1ccccc1
not listed: [5] | [9]
inactive: all other assays above

CCCCCC(=O)O[C@]1(C(C)=O)CC[C@H]2[C@@H]3CCC4=CC(=O)CC[C@]4(C)[C@H]3CC[C@@]21C
inactive: [3] | [4] | [5] | [7]
active: [1] 6.58 µM | [2] 8.6 µM | [8] 7.66 µM

CC(C)(C)C1CCC(O)CC1 (centres undefined)
not listed: [5]
inactive: all other assays above

CCOC(=O)CC1(C)OCC(C)O1 (centres undefined)
not listed: [8]
inactive: all other assays above

FC(F)(F)c1ccc(Cl)c(Cl)c1
not listed: [6] | [8] | [9]
inactive: all other assays above

[Na+]
not listed: [6] | [9]
inactive: all other assays above

CC(=O)c1ccc(C)cc1
not listed: [6] | [9]
inactive: all other assays above

CCCCCCCCOC(=O)c1ccc(O)cc1
not listed: [5] | [9]
inactive: all other assays above

COC(=O)C(C)Oc1ccc(Oc2ncc(C(F)(F)F)cc2Cl)cc1 (centres undefined)
active: [5] 3.09 µM | [8] 149 µM
not listed: [6] | [9]
inactive: all other assays above

CC/C=C\CCOC(=O)C(C)C
not listed: [5]
inactive: all other assays above
